# From PubChem BioAssay (NCATS)
# Records with an inconclusive call do not appear. Activity calls are given as the source filed them. Calls come from the whole dose curve; as a rule, active = well fitted cell-killing curve with a large enough effect; inconclusive = small, poorly fitted or top-dose-only effect, or effect the other way; inactive = no such curve, though single readings can be large or run the other way. Starred links: 1 amine or outer side, 2 acyl side, 3 side chain; linkers in the order of their positions; H or OH if unused. Positions of bridges follow the written chain, without caps; N, C: chain ends. Non-standard residues stand in square brackets, D forms with d. Residues, ends and D or L forms follow the SMILES beside them. Chains are numbered I, II in the order given. Actinocin(9to1) = Cc1c2oc3c(C)ccc(C(=O)[*:1])c3nc-2c(C(=O)[*:2])c(N)c1=O; NMeV = CN[CH](C(=O)O)C(C)C; Sar = CNCC(=O)O
# Experiment: Quantitative High-Throughput drug screen in 47 multiple myeloma cell lines against the NCATS MIPE library collection: RPMI8226_ATCC cell viability assay (AID 1919871)
# Conditions: RPMI8226 myeloma viability, CellTiter-Glo ATP luminescence, 48 h; series mostly up to 45.8 µM
# Procedure, shortened: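 Cells were exposed to library compounds for 48 hours, after which ATP was measured by CellTiter-Glo. Signal was taken as median relative luminescence units.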
# Note: nearly all actives have a fitted effect of over 30% in size.
# Potency is the fitted concentration of half-maximal effect.
row,Compound,Potency
1,CCc1ccc(C(=O)Nc2cc(CN3CCN(C)CC3)cc(C(F)(F)F)c2)cc1C#Cc1cnc2ccnn2c1,20.9 µM (active)
2,C=CC[C@@H]1C=C(C)C[C@H](C)C[C@H](OC)[C@H]2O[C@@](O)(C(=O)C(=O)N3CCCC[C@H]3C(=O)O[C@H](C(C)=C[C@@H]3CC[C@H](O)[C@H](OC)C3)[C@@H](C)[C@@H](O)CC1=O)[C@@H](C)C[C@@H]2OC,2.09 µM (active)
3,CO[C@@H]1[C@@H](O)[C@H](O)[C@@H](n2c3c(Cl)cccc3c3c4c(c5c6cccc(Cl)c6[nH]c5c32)C(=O)NC4=O)O[C@@H]1CO,2.35 µM (active)
4,C[C@H](NC(=O)C(C#N)=Cc1cccc(Br)n1)c1ccccc1,4.18 µM (active)
5,Cn1cnc(=N)c2[nH]cnc21,0.264 µM (active)
6,COc1cccc2c1C(=O)c1c(O)c3c(c(O)c1C2=O)C[C@@](O)(C(=O)CO)C[C@@H]3O[C@H]1C[C@H](N)[C@@H](O)[C@H](C)O1,0.935 µM (active)
7,COc1cc(C=CC(=O)CC(=O)C=Cc2ccc(O)c(OC)c2)ccc1O,30.3 µM (active)
8,CCC[C@H]1C[C@H](C(=O)N[C@@H]([C@@H]2O[C@@H](SC)[C@@H](O)[C@@H](O)[C@@H]2O)[C@H](C)Cl)N(C)C1,inactive
9,C=CC(=O)Nc1ccc2ncnc(Nc3ccc(OCc4cccc(F)c4)c(Cl)c3)c2c1,9.35 µM (active)
10,OCc1ccccc1O[C@@H]1O[C@H](CO)[C@H](O)[C@H](O)[C@H]1O,inactive
11,Cn1cc(C2=C(c3c4n(c5ccccc35)CCC(CN)C4)C(=O)NC2=O)c2ccccc21 (stereo not given),18.7 µM (active)
12,O=C(Nc1cccc(Nc2ncc(Br)c(NCCc3cnc[nH]3)n2)c1)N1CCCC1,18.7 µM (active)
13,C[C@@H]1CC[C@@]2(OC1)OC1CC3C4CC=C5CC(O)CCC5(C)C4CCC3(C)C1[C@@H]2C (stereo not given in full),inactive
14,CCS(=O)(=O)Nc1ccc2[nH]c(O)c(C(=Nc3ccc(CN4CCCCC4)cc3)c3ccccc3)c2c1,0.332 µM (active)
15,CCN(CC)CCNC(=O)c1c(C)[nH]c(C=C2C(=O)Nc3ccc(F)cc32)c1C,10.8 µM (active)
16,O=C1NC(=O)[C@@H](c2cn3c4c(cccc24)CCC3)[C@H]1c1c[nH]c2ccccc12,16.6 µM (active)
17,NC(=NCCCCCCN=C(N)N=C(N)Nc1ccc(Cl)cc1)N=C(N)Nc1ccc(Cl)cc1,16.6 µM (active)
18,CC(C)C[C@H](NC(=O)[C@@H](NC(=O)c1cccc(-c2ccccc2)n1)[C@@H](C)O)B(O)O,0.0526 µM (active)
19,O=C1CSC(=O)N1C(CCc1ccncc1)COc1ccc(-c2cccc([N+](=O)[O-])c2)cc1 (stereo not given),7.43 µM (active)
20,C[C@H](NCc1ccc(OCc2cccc(F)c2)cc1)C(N)=O,16.6 µM (active)
21,C[C@@]12C(=O)OC(=O)[C@@]1(C)C1CCC2O1,2.96 µM (active)
22,"Cc1c2oc3c(C)ccc(C(=O)NC4C(=O)NC(C(C)C)C(=O)N5CCCC5C(=O)N(C)CC(=O)N(C)C(C(C)C)C(=O)OC4C)c3nc-2c(C(=O)NC2C(=O)NC(C(C)C)C(=O)N3CCCC3C(=O)N(C)CC(=O)N(C)C(C(C)C)C(=O)OC2C)c(N)c1=O (stereo not given) (I: TVP[Sar][NMeV] / II: TVP[Sar][NMeV]; ester I:1-I:C, II:1-II:C; linker I:N-II:N via Actinocin(9to1); configuration not given here)",inactive
23,CC(C=CC(=O)NO)=C[C@@H](C)C(=O)c1ccc(N(C)C)cc1,0.332 µM (active)
24,CN1[C@H]2CC(OC(=O)[C@@H](CO)c3ccccc3)C[C@H]1[C@H]1O[C@H]12 (stereo not given in full),inactive
25,CN(C)c1ccc2cc(C(=O)N[C@@H](CCCN=C(N)CCl)C(=O)NCc3ccccc3)ccc2c1,18.7 µM (active)
26,COc1cccc2c1C(=O)c1c(O)c3c(c(O)c1C2=O)C[C@@](O)(C(=O)CO)C[C@H]3O[C@H]1C[C@H](N)[C@H](O)[C@H](C)O1,0.235 µM (active)
27,CC(C)C[C@H](NC(=O)CNC(=O)c1cc(Cl)ccc1Cl)B1OC(=O)CC(CC(=O)O)(C(=O)O)O1 (stereo not given in full),0.118 µM (active)

# Experiment: Quantitative High-Throughput drug screen in 47 multiple myeloma cell lines against the NCATS MIPE library collection: OPM2_DSMZ cell viability assay (AID 1919872)
# Conditions: OPM2 myeloma viability, CellTiter-Glo ATP luminescence, 48 h; series mostly up to 45.8 µM
# Procedure, shortened: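 Viability readout: CellTiter-Glo luminescence following 5 min room-temperature incubation with reagent. Prior exposure: 48 h, 37C, humidified 5% CO2, 500 cells per well.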
row,Compound,Potency
1,CCc1ccc(C(=O)Nc2cc(CN3CCN(C)CC3)cc(C(F)(F)F)c2)cc1C#Cc1cnc2ccnn2c1,14.8 µM (active)
2,CO[C@@H]1[C@@H](O)[C@H](O)[C@@H](n2c3c(Cl)cccc3c3c4c(c5c6cccc(Cl)c6[nH]c5c32)C(=O)NC4=O)O[C@@H]1CO,5.9 µM (active)
3,Cc1cc(O)c2c(c1)C(=O)c1cccc(O)c1C2=O,inactive
4,C[C@H](NC(=O)C(C#N)=Cc1cccc(Br)n1)c1ccccc1,7.43 µM (active)
5,Cn1cnc(=N)c2[nH]cnc21,0.235 µM (active)
6,CC(C)N1[N]C(=C2C=c3cc(O)ccc3=N2)c2c(N)ncnc21,0.235 µM (active)
7,COc1cccc2c1C(=O)c1c(O)c3c(c(O)c1C2=O)C[C@@](O)(C(=O)CO)C[C@@H]3O[C@H]1C[C@H](N)[C@@H](O)[C@H](C)O1,2.09 µM (active)
8,COc1cc(C=CC(=O)CC(=O)C=Cc2ccc(O)c(OC)c2)ccc1O,21.5 µM (active)
9,CCC[C@H]1C[C@H](C(=O)N[C@@H]([C@@H]2O[C@@H](SC)[C@@H](O)[C@@H](O)[C@@H]2O)[C@H](C)Cl)N(C)C1,inactive
10,C=CC(=O)Nc1ccc2ncnc(Nc3ccc(OCc4cccc(F)c4)c(Cl)c3)c2c1,1.05 µM (active)
11,OCc1ccccc1O[C@@H]1O[C@H](CO)[C@H](O)[C@H](O)[C@H]1O,inactive
12,Cn1cc(C2=C(c3c4n(c5ccccc35)CCC(CN)C4)C(=O)NC2=O)c2ccccc21 (stereo not given),18.7 µM (active)
13,O=C(Nc1cccc(Nc2ncc(Br)c(NCCc3cnc[nH]3)n2)c1)N1CCCC1,4.18 µM (active)
14,C=CCNc1c(O)cc2c(O)c1C[C@@H](C)C[C@H](OC)[C@@H](O)[C@@H](C)C=C(C)[C@H](OC(N)=O)[C@@H](OC)C=CC=C(C)C(=O)N2,1.66 µM (active)
15,C[C@@H]1CC[C@@]2(OC1)OC1CC3C4CC=C5CC(O)CCC5(C)C4CCC3(C)C1[C@@H]2C (stereo not given in full),inactive
16,CCS(=O)(=O)Nc1ccc2[nH]c(O)c(C(=Nc3ccc(CN4CCCCC4)cc3)c3ccccc3)c2c1,0.833 µM (active)
17,CCN(CC)CCNC(=O)c1c(C)[nH]c(C=C2C(=O)Nc3ccc(F)cc32)c1C,6.05 µM (active)

row,Compound,Potency
1,O=C1NC(=O)[C@@H](c2cn3c4c(cccc24)CCC3)[C@H]1c1c[nH]c2ccccc12,1.32 µM (active)
2,COC1=C2C[C@@H](C)C[C@H](OC)[C@@H](O)[C@@H](C)C=C(C)[C@H](OC(N)=O)[C@@H](OC)C=CC=C(C)C(=O)NC(=CC1=O)C2=O,0.332 µM (active)
3,NC(=NCCCCCCN=C(N)N=C(N)Nc1ccc(Cl)cc1)N=C(N)Nc1ccc(Cl)cc1,14.8 µM (active)
4,CC(C)C[C@H](NC(=O)[C@@H](NC(=O)c1cccc(-c2ccccc2)n1)[C@@H](C)O)B(O)O,0.0418 µM (active)
5,C#C[C@]1(O)CC[C@@H]2[C@@H]3CCC4=CC(=O)CC[C@@H]4[C@H]3CC[C@@]21CC,inactive
6,CC(=O)O[C@@]12CO[C@H]1C[C@H](O)[C@@]1(C)C(=O)[C@H](O)C3=C(C)[C@@H](OC(=O)C(O)[C@@H](NC(=O)OC(C)(C)C)c4ccccc4)C[C@@](O)([C@@H](OC(=O)c4ccccc4)[C@@H]21)C3(C)C (stereo not given in full),inactive
7,C[C@H](NCc1ccc(OCc2cccc(F)c2)cc1)C(N)=O,11.8 µM (active)
8,C[C@@]12C(=O)OC(=O)[C@@]1(C)C1CCC2O1,0.662 µM (active)
9,"Cc1c2oc3c(C)ccc(C(=O)NC4C(=O)NC(C(C)C)C(=O)N5CCCC5C(=O)N(C)CC(=O)N(C)C(C(C)C)C(=O)OC4C)c3nc-2c(C(=O)NC2C(=O)NC(C(C)C)C(=O)N3CCCC3C(=O)N(C)CC(=O)N(C)C(C(C)C)C(=O)OC2C)c(N)c1=O (stereo not given) (I: TVP[Sar][NMeV] / II: TVP[Sar][NMeV]; ester I:1-I:C, II:1-II:C; linker I:N-II:N via Actinocin(9to1); configuration not given here)",inactive
10,CC(C=CC(=O)NO)=C[C@@H](C)C(=O)c1ccc(N(C)C)cc1,0.833 µM (active)
11,CN1[C@H]2CC(OC(=O)[C@@H](CO)c3ccccc3)C[C@H]1[C@H]1O[C@H]12 (stereo not given in full),inactive
12,CN(C)c1ccc2cc(C(=O)N[C@@H](CCCN=C(N)CCl)C(=O)NCc3ccccc3)ccc2c1,18.7 µM (active)
13,COc1cccc2c1C(=O)c1c(O)c3c(c(O)c1C2=O)C[C@@](O)(C(=O)CO)C[C@H]3O[C@H]1C[C@H](N)[C@H](O)[C@H](C)O1,1.18 µM (active)
14,CCC(C(=O)O)C1CCC(C)C(C(C)C(O)C(C)C(=O)C(CC)C2OC3(C=CC(O)[C@@]4(CC[C@](C)(C5CC[C@@](O)(CC)C(C)O5)O4)O3)C(C)CC2C)O1 (stereo not given in full),1.87 µM (active)
15,CCC(C=C[C@@H]1OC(=O)C=C[C@H]1C)=C[C@H](C)CC=CC(C)=C[C@@H](C)C(=O)[C@@H](C)[C@H](O)[C@@H](C)CC(C)=CC(=O)O,0.0277 µM (active)
16,CC(C)C[C@H](NC(=O)CNC(=O)c1cc(Cl)ccc1Cl)B1OC(=O)CC(CC(=O)O)(C(=O)O)O1 (stereo not given in full),0.132 µM (active)
